Test results reported in PubChem BioAssay (NCI).
About 83,000 compounds went through this panel and 20% of them were active in at least one assay; those are over-represented in the sample as a whole.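 Method: cells in 96-well plates; compound added at one concentration; 48 h incubation; percent growth measured; values under 10 scored active.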 Calls of active or inactive are those of the source.

Legend:
Assay in all cases: NCI-60 one-dose screen, 48 h (100 = growth as untreated, 0 = no growth, -100 = all killed)
Conditions in all cases: 10 µM unless noted
[1] = tested on: SR leukemia
[2] = tested on: RPMI-8226 leukemia
[3] = tested on: OVCAR-5 ovarian
[4] = tested on: OVCAR-4 ovarian
[5] = tested on: SK-OV-3 ovarian
[6] = tested on: IGROV1 ovarian
[7] = tested on: OVCAR-3 ovarian
[8] = tested on: HS 578T breast
[9] = tested on: NCI/ADR-RES ovarian
[10] = tested on: OVCAR-8 ovarian

Measured: growth

COc1ccc(-c2cc(-c3nnc(SC/C(=N\O)c4ccccc4)n3-c3ccccc3)c3ccccc3n2)cc1
inactive: [1] 86.8% | [2] 97.9% | [3] 119% | [4] 113% | [5] 79.4% | [6] 105% | [7] 107% | [8] 98.4% | [9] 104%

O=C1c2ccccc2C(=O)c2c(NCCN=Cc3c(O)ccc4ccccc34)cccc21
inactive: [1] 32% | [2] 78.7% | [3] 112% | [4] 94.3% | [5] 84.2% | [6] 65.5% | [7] 83.7% | [9] 85.5%

Cc1cc(C)c(O)c(C(=O)CC(Br)C(=O)O)c1 (stereo not given)
inactive: [1] 78.3% | [2] 35.8% | [3] 106% | [4] 106% | [5] 103% | [6] 106% | [7] 108% | [9] 103%

COC1=C(OC)C(=O)C=CC1=O
inactive: [1] 38.1% | [2] 91.4% | [3] 116% | [4] 102% | [5] 114% | [6] 96.5% | [9] 109%

CC(C)C1(C(C)C)NC(=O)NC1=O
inactive: [2] 117% | [10] 110% | [3] 101% | [4] 107% | [5] 108% | [6] 99.4% | [7] 110% | [8] 92.6% | [9] 103%

CCCc1nn2c(CCC(=O)c3nc4ccc([N+](=O)[O-])cc4[nH]3)nnc2s1
inactive: [2] 133% | [10] 109% | [3] 97.5% | [4] 100% | [5] 110% | [6] 101% | [7] 109% | [8] 91.1% | [9] 104%

O=[N+]([O-])c1cccc2cc(S(=O)(=O)O)ccc12
inactive: [1] 103% | [2] 99% | [3] 107% | [4] 114% | [5] 95.1% | [6] 104% | [7] 99.8% | [9] 101%

O=C(O)c1ccc(-c2nn(-c3ccc(C(=O)O)cc3)cc2/C=N/Nc2c(F)c(F)cc(F)c2F)cc1
inactive: [1] 94% | [2] 103% | [3] 101% | [4] 111% | [5] 97.9% | [6] 108% | [7] 104% | [8] 112% | [9] 105%

COc1ccc2c(c1)OC(N(C(C)=O)C(C)=O)=C(C#N)C2c1ccc(F)cc1 (stereo not given)
inactive: [10] 38.5% | [3] 65.2% | [4] 81.9% | [5] 23.9% | [6] 56.1% | [7] 11.9% | [8] 23.6% | [9] 30.6%
active: [2] 3.13%

CCOc1ccccc1C(=O)N1CCN(c2cc(Cl)cc(Cl)c2)CC1
active: [1] 6.79% | [2] 1.53% | [7] -22.7%
inactive: [3] 46.6% | [4] 31.7% | [5] 25.8% | [6] 13.8% | [9] 14.5%

O=C(Nc1cccc(-n2ccc3c(NC(=O)c4ccccc4)nccc32)c1)Nc1cc(C(F)(F)F)cc(C(F)(F)F)c1
active: [1] -14.9% | [2] -30.6% | [6] 6.92% | [7] -26.9% | [9] -30.5%
inactive: [3] 28% | [4] 43.9% | [5] 13.5%

Cc1ccc2c(C3C(C#N)=C(N)Oc4cc5ccccc5cc43)cc(=O)oc2c1 (stereo not given)
inactive: [1] 16.9% | [2] 21.9% | [3] 49.7% | [4] 67.6% | [5] 28.3% | [6] 39.7% | [8] 51.6% | [9] 11.8%

CC(=O)c1cc2c(c(O)c1C)C(=O)C(=O)c1c(O)cccc1-2
active: [2] -32.4% | [10] -60.6% | [3] -80.6% | [4] -97.6% | [5] -94.3% | [6] -37.3% | [7] -45.6% | [8] -12.3% | [9] -8.15%

COc1cc(C(=O)N2CCN(C(=O)c3cc(OC)c(OCc4ccccc4)cc3N)CC2)c(N)cc1OCc1ccccc1
inactive: [1] 81.2% | [2] 179% | [3] 103% | [4] 103% | [5] 111% | [6] 106% | [8] 109% | [9] 98.7%

CS(=O)(=O)OCC(COS(C)(=O)=O)C(c1ccccc1)c1ccccc1
inactive: [1] 74.7% | [10] 118% | [3] 110% | [4] 106% | [5] 101% | [6] 102% | [7] 127% | [8] 104% | [9] 99%

O=C(O)c1cn(C2CC2)c2cc(N3CCN(C(=O)CSc4nc(NS(=O)(=O)c5ccccc5)cc(=O)[nH]4)CC3)c(F)cc2c1=O
inactive: [2] 82.1% | [10] 98.5% | [3] 112% | [4] 104% | [5] 117% | [6] 98.3% | [7] 83.9% | [8] 89.1% | [9] 101%

Nc1nc(-c2cc3c(cc2Cl)NC(=O)/C3=C/c2ccc(Cl)cc2)cs1
inactive: [2] 31.9% | [10] 50.8% | [3] 92% | [4] 48.6% | [5] 71.8% | [6] 34.9% | [7] 32.8% | [8] 48.1% | [9] 74.5%

CC(C(C(=O)N1CCCCC1)N1CCCCC1)N1CCCCC1 (stereo not given)
inactive: [1] 71.3% | [10] 105% | [4] 116% | [5] 103% | [6] 160% | [7] 119% | [8] 103% | [9] 112%

CC(=O)O[C@@H]1[C@@H](OC(C)=O)[C@H](OC(C)=O)CO[C@H]1Nc1cccc2ccccc12
inactive: [2] 87.9% | [10] 102% | [3] 100% | [4] 103% | [5] 105% | [6] 97.9% | [7] 95.7% | [8] 96.3% | [9] 95.9%

Cc1ccc[n+](CC(=O)c2cccc3ccccc23)c1
inactive: [1] 112% | [2] 101% | [3] 98.6% | [4] 103% | [5] 96.9% | [6] 96% | [8] 106% | [9] 108%

COC(OC)C1(c2ccccc2)NC(=O)NC1=O (stereo not given)
inactive: [1] 74.8% | [4] 113% | [5] 102% | [6] 142% | [7] 126% | [8] 111% | [9] 116%

COc1ccc(-c2nn(-c3cccc(Cl)c3)cc2-c2cc(-c3ccc(Br)cc3)[nH]c(=O)c2C#N)cc1
inactive: [2] 75% | [10] 77.9% | [3] 105% | [5] 89.1% | [6] 92.9% | [7] 68% | [8] 33% | [9] 65%
active: [4] -34%

CC(CN(C)C)CN1c2ccccc2CCc2ccccc21 (stereo not given)
inactive: [1] 91.4% | [2] 90.4% | [4] 78.7% | [5] 95% | [6] 62% | [7] 111% | [8] 86.4% | [9] 76.4%

Cc1ccccc1C[P+](c1ccccc1)(c1ccccc1)c1ccccc1
active: [4] 3.27% | [7] 1.98%
inactive: [1] 22.2% | [2] 10% | [3] 55.2% | [5] 42.6% | [6] 20% | [9] 114%

COc1ccc2c(c1)O/C(=C/c1ccc(OCC(=O)Nc3ccc(S(N)(=O)=O)cc3)cc1)C2=O
inactive: [1] 79.1% | [2] 91.3% | [3] 103% | [4] 102% | [5] 102% | [6] 111% | [7] 104% | [8] 99.4% | [9] 103%

O=C(Nc1ccc(-n2ccc3c(NC(=O)c4ccccc4)nccc32)cc1)c1ccc(Cl)c(C(F)(F)F)c1
inactive: [3] 62.9% | [4] 88.5% | [5] 53.9% | [6] 36% | [7] 22.9% | [9] 22.9%
active: [1] -28.7% | [2] -17.3%

CN(C)c1ncc(C#Cc2c(F)cccc2F)c2ccccc12
inactive: [1] 83.8% | [2] 68.1% | [3] 99.8% | [4] 85.3% | [5] 89.3% | [6] 48.2% | [7] 88.4% | [8] 108% | [9] 92.9%

c1coc(CSc2ncnc3nc[nH]c23)c1
inactive: [2] 107% | [10] 90.3% | [3] 103% | [4] 99% | [5] 95.7% | [6] 97.1% | [7] 107% | [8] 106% | [9] 106%

COc1ccc(-c2coc3c(CO)c(O)ccc3c2=O)cc1
inactive: [2] 36.6% | [10] 73.6% | [3] 102% | [4] 75.6% | [5] 84.7% | [6] 61.2% | [8] 57.2% | [9] 86.3%
active: [7] 9.94%
